“And” between values parts separate entries of the source, which are not always exact repeats. Equal values may be shown once. Results filed as inconclusive are left out. A call without a number means that no potency is given here. The source made the active and inactive calls. Unless noted, the call rests on the fitted dose curve.
What was measured:
[1] = qHTS for Inhibitors of the Functional Ribonucleoprotein Complex (vRNP) of Lassa (LASV) Arenavirus: LASV Primary Screen - GLuc reporter signal (AID 1347082; calls by dose curve; tested in HEK293 reporter line; further: nearly all actives have a fitted effect of over 60% in size; further: potency means the concentration at half of the fitted maximal effect)
[2] = qHTS for Inhibitors of the Functional Ribonucleoprotein Complex (vRNP) of Lassa (LASV) Arenavirus: Viability assay - alamar blue signal for LASV Primary Screen (AID 1347083; calls by dose curve; tested in HEK293 reporter line; further: nearly all actives have a fitted effect of over 80% in size; further: potency means the concentration at half of the fitted maximal effect)
[3] = qHTS for Inhibitors of the Functional Ribonucleoprotein Complex (vRNP) of Lymphocytic Choriomeningitis Arenaviruses (LCMV): Viability assay - alamar blue signal for LCMV Primary Screen (AID 1347085; calls by dose curve; tested in HEK293 reporter line; further: nearly all actives have a fitted effect of over 80% in size; further: potency means the concentration at half of the fitted maximal effect)
[4] = molecular target: Nucleoprotein (Lymphocytic choriomeningitis virus (strain Armstrong)) (UniProt P09992); assay: qHTS for Inhibitors of the Functional Ribonucleoprotein Complex (vRNP) of Lymphocytic Choriomeningitis Arenaviruses (LCMV): LCMV Primary Screen - GLuc reporter signal (AID 1347086); further: nearly all actives have a fitted effect of over 70% in size; further: potency means the concentration at half of the fitted maximal effect
Sequence of Nucleoprotein (Lymphocytic choriomeningitis virus (strain Armstrong)) (P09992 whole entry, looked up): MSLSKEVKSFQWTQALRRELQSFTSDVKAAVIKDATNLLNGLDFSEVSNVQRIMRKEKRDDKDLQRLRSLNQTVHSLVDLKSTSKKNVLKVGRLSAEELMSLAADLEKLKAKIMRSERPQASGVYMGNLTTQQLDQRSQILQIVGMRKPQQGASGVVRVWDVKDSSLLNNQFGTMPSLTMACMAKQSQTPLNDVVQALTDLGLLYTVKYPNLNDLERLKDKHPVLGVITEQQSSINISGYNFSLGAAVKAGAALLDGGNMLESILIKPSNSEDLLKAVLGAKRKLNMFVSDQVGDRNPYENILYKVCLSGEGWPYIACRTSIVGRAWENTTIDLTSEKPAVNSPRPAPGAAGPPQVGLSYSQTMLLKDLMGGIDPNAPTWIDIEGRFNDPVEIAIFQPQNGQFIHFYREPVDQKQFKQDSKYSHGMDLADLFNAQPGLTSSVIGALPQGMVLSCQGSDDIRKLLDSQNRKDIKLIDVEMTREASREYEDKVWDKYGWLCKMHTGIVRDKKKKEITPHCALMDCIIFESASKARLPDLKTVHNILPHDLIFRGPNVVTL

[5] = Validation screen for inhibitors of Lassa infection (AID 463096)
[6] = Inducers of the Endoplasmic Reticulum Stress Response (ERSR) in human glioma: Validation (AID 504836; active means well fitted curve in the direction sought with a large enough effect; an effect the other way counts as inactive or inconclusive)
Outline: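 ERSR induction read as luciferase luminescence (Bright-Glo, 10 min at room temperature) in stably transfected human U87-MG glioma cells exposed to compounds for 16 h, using GRP78 as sensor.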

[7] = Primary qHTS for Huh7 cytotoxicity: counterscreen for inhibitors of MERS-S pseudotyped particle cell entry (AID 1479147); conditions: outcome: dose series up to 57.1 µM unless noted
[8] = Primary qHTS for inhibitors of MERS-S pseudo-typed particle cell entry (AID 1479149); further: nearly all actives have a fitted effect of over 60% in size; further: potency means the concentration at half of the fitted maximal effect
[9] = Primary qHTS for Vero E6 cytotoxicity: counterscreen for inhibitors of SARS-S pseudo-typed particle cell entry (AID 1479150); conditions: outcome: dose series up to 57.1 µM unless noted
[10] = Cytotoxicity counterscreen for inhibitors of SARS-CoV-2 cell entry (AID 1645845); further: nearly all actives have a fitted effect of over 50% in size
Outline: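 ATP-content luminescence (ATPLite 1step, 15 min RT) read after 48 h compound exposure of Expi293F cells stably expressing human ACE2; normalized to cells-only wells and media-only wells.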

[11] = molecular target: Alpha-galactosidase (Coffea arabica) (UniProt Q42656); assay: Counterscreen for Glucocerebrosidase Inhibitors: qHTS Assay for Coffee Bean alpha-Galactosidase at pH 4.5 (AID 957; active means well fitted curve in the direction sought with a large enough effect; an effect the other way counts as inactive or inconclusive)
Sequence of Alpha-galactosidase (Coffea arabica) (Q42656 whole entry, looked up): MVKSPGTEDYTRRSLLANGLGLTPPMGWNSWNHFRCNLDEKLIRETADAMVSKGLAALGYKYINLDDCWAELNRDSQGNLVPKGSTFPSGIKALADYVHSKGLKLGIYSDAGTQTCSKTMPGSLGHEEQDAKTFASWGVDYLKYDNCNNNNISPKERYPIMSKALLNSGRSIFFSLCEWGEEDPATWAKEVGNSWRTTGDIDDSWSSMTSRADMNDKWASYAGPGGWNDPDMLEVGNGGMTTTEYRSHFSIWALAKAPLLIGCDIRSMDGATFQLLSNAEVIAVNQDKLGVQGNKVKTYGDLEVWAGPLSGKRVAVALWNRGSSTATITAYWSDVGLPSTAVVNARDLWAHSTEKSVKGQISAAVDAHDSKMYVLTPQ
Outline: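 Quantitative HTS of compounds (0.7 nM to 77 uM) against coffee bean alpha-galactosidase at pH 4.5, measuring 4-methylumbelliferone fluorescence released from 80 uM substrate.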

[12] = molecular target: Alpha-galactosidase (Coffea arabica) (UniProt Q42656); assay: Counterscreen for Glucocerebrosidase Inhibitors: qHTS Assay for Coffee Bean alpha-Galactosidase at pH 5.9 (AID 998; active means well fitted curve in the direction sought with a large enough effect; an effect the other way counts as inactive or inconclusive)
Outline: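 Fluorogenic 4-MU substrate hydrolysis, 80 uM substrate and 2 nM coffee bean alpha-galactosidase, pH 5.9 citrate buffer, 20 min at room temperature, then NaOH/glycine stop. Titration 0.7 nM–77 uM, normalized to no-enzyme and enzyme controls, AC50 via Hill equation.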

[13] = Primary qHTS to identify inhibitors of SARS-CoV-2 cell entry (AID 1645846); conditions: activity change, negative = inhibition: at 57.1 µM (top of the series) unless noted; further: nearly all actives have a fitted effect of over 45% in size
Outline: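 Luminescence readout (Bright-Glo luciferase) 48 h after pseudoparticle addition. HEK293-ACE2 cells, 1500/well; compound pre-incubation 1 h; Normalized to spike PP and bald PP.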

[14] = molecular target: Cytochrome P450 3A4 (Homo sapiens) (UniProt P08684); assay: qHTS Assay for Inhibitors and Substrates of Cytochrome P450 3A4 (AID 884; active means well fitted curve in the direction sought with a large enough effect; an effect the other way counts as inactive or inconclusive; further: nearly all actives have a fitted effect of over 50% in size)
Sequence of Cytochrome P450 3A4 (Homo sapiens) (P08684 whole entry, looked up): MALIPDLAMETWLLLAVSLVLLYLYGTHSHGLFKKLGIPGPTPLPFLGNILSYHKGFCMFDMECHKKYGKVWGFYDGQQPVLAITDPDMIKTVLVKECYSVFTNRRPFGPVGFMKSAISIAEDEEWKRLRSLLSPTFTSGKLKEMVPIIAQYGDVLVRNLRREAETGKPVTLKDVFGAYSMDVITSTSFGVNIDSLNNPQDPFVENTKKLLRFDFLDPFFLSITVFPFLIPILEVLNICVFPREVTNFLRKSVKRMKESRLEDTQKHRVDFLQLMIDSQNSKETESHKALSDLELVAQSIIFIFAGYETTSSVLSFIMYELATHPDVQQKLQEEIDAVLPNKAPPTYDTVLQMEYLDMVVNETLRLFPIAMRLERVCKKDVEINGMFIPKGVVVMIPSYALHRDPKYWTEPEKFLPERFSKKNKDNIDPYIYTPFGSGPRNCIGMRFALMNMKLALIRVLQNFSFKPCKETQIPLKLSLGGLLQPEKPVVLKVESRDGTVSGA
Outline: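 Luminescent readout of luciferin produced by CYP3A4 (20 nM) dealkylation of Luciferin-PPXE, 25 uM (its KM). NADPH-driven reaction ran 60 min at RT after 10 min compound preincubation; data scaled to 57 uM ketoconazole as 100% inhibition.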

[15] = molecular target: Ubiquitin carboxyl-terminal hydrolase 1 (Homo sapiens) (UniProt O94782); assay: Inhibitors of USP1/UAF1: Pilot qHTS (AID 504865; active means well fitted curve in the direction sought with a large enough effect; an effect the other way counts as inactive or inconclusive;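 further: rhodamine fluorescence freed from ubiquitin-rhodamine substrate followed over time; top concentration of the series differs between compounds; nearly all actives have a fitted effect of over 35% in size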)
Sequence of Ubiquitin carboxyl-terminal hydrolase 1 (Homo sapiens) (O94782 whole entry, looked up): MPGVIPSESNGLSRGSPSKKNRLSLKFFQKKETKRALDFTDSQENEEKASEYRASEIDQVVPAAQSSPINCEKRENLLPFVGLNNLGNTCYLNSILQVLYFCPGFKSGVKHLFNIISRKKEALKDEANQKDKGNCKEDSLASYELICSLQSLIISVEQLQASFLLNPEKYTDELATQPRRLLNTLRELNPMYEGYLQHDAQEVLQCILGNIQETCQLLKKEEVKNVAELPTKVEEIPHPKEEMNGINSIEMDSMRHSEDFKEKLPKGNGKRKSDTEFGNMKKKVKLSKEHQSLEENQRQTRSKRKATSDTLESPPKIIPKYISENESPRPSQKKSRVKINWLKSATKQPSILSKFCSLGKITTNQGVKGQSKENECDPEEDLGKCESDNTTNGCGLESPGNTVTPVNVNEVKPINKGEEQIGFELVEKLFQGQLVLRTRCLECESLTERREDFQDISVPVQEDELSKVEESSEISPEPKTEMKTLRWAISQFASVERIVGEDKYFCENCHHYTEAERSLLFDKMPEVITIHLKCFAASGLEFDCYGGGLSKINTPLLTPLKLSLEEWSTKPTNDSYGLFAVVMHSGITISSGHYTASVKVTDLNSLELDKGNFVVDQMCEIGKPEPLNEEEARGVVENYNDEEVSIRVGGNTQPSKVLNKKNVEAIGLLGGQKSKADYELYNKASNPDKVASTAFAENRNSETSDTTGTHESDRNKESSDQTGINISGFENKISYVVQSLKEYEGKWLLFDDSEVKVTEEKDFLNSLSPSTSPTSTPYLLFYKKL
Outline: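 USP1/UAF1 complex (1nM) preincubated with compound 15 min at room temperature, then Ub-Rho substrate (150nM final) added. Fluorescence read kinetically at 480/540 nm, 6 reads every 60 seconds. Buffer: 50mM HEPES pH 7.8, 0.5mM EDTA, 0.1 mg/ml BSA, 1mM TCEP, 0.01% Tween-20.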

[16] = Confirmatory qHTS to identify inhibitors of SARS-CoV-2 cell entry (AID 1645844); further: potency means the concentration at half of the fitted maximal effect; nearly all actives have a fitted effect of over 45% in size
Outline: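 Luminescence entry read-out after 48 h: spike-pseudotyped MLV particles (Wuhan-Hu-1, 19-aa C-terminal truncation) added to compound-pretreated (1 h) HEK293-ACE2 cells; Data were normalised to bald PP and spike PP wells.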

[17] = VSVG counterscreen qHTS to identify inhibitors of SARS-CoV-2 cell entry (AID 1645847); further: potency means the concentration at half of the fitted maximal effect; nearly all actives have a fitted effect of over 65% in size
Outline: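 HEK293-ACE2 cells (Expi293F stably expressing human ACE2) were pretreated with compound for 1 h at 37 °C, then infected with MLV-based VSV-G pseudotyped particles for 48 h. Luciferase luminescence was normalized to VSV-G PP and bald PP wells.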

Compound: CN1C2CCC1CC(OC(=O)C1CCC(C(=O)OC3CC4CCC(C3)N4C)(c3ccccc3)c3ccccc31)C2 (centres undefined)
- Potency [1]: inactive
- Potency [2]: inactive
- Potency [3]: inactive
- Potency [4]: inactive

Compound: CN(C)CCC(c1ccc(Br)cc1)c1ccccn1 (centres undefined)
- Potency [5]: inactive
- outcome [6]: inactive
- Potency [1]: inactive
- Potency [2]: inactive
- Potency [3]: inactive
- Potency [4]: inactive
- outcome [7]: inactive
- Potency [8]: inactive
- outcome [9]: inactive
- Potency [10]: inactive

Compound: O=S(=O)(c1cccc2c(I)cccc12)N1CCCNCC1
- outcome [11]: inactive
- outcome [12]: inactive
- Potency [5]: inactive
- Potency [1]: inactive
- Potency [2]: inactive
- Potency [3]: inactive
- Potency [4]: inactive
- Potency [10]: inactive
- activity change, negative = inhibition [13]: -29.1%

Compound: CN(C)CCCN1c2ccccc2CCc2ccccc21
- outcome [11]: inactive
- outcome [12]: inactive
- Potency [1]: inactive
- Potency [2]: inactive
- Potency [3]: inactive
- Potency [4]: inactive
- outcome [7]: inactive
- outcome [9]: inactive
- Potency [10]: inactive

Compound: CC(=O)Nc1cccc(-n2c(=O)n(C3CC3)c(=O)c3c(Nc4ccc(I)cc4F)n(C)c(=O)c(C)c32)c1
- Potency [1]: inactive
- Potency [2]: inactive
- Potency [3]: inactive
- Potency [4]: inactive
- outcome [7]: inactive
- Potency [8]: inactive
- outcome [9]: inactive
- Potency [10]: inactive

Compound: COc1ccc(-n2nc(C(N)=O)c3c2C(=O)N(c2ccc(N4CCCCC4=O)cc2)CC3)cc1
- Potency [1]: inactive
- Potency [2]: inactive
- Potency [3]: inactive
- Potency [4]: inactive
- outcome [7]: inactive
- Potency [8]: inactive
- outcome [9]: inactive
- Potency [10]: inactive
- Potency [13]: inactive

Compound: Cc1ccccc1O
- Potency [14]: inactive
- Potency [1]: inactive
- Potency [2]: inactive
- Potency [3]: inactive
- Potency [4]: inactive
- outcome [7]: inactive
- Potency [8]: inactive
- outcome [9]: inactive
- Potency [10]: inactive
- activity change, negative = inhibition [13]: -10.9% [at 114 µM]

Compound: COc1ccc(CCN(C)CCCC(C#N)(c2ccc(OC)c(OC)c2)C(C)C)cc1OC (centres undefined)
- outcome [5]: inactive
- Potency [1]: inactive
- Potency [2]: inactive
- Potency [3]: inactive
- Potency [4]: inactive
- outcome [7]: inactive
- outcome [9]: inactive
- Potency [10]: inactive

Compound: CCc1cc2c(cc1N1CCC(N3CCOCC3)CC1)C(C)(C)c1[nH]c3cc(C#N)ccc3c1C2=O
- Potency [1]: inactive
- Potency [2]: inactive
- Potency [3]: inactive
- Potency [4]: inactive
- outcome [7]: inactive
- Potency [8]: inactive
- outcome [9]: inactive
- Potency [10]: inactive
- Potency [13]: inactive
- activity change, negative = inhibition [13]: -34.9% [at 27.1 µM]

Compound: C[N+]1(CCCCC[N+]2(C)CCCC2)CCCC1
- outcome [11]: inactive
- outcome [12]: inactive
- Potency [5]: inactive
- outcome [6]: inactive
- Potency [1]: inactive
- Potency [2]: inactive
- Potency [3]: inactive
- Potency [4]: inactive
- outcome [7]: inactive
- Potency [8]: inactive
- outcome [9]: inactive
- Potency [10]: inactive

Compound: OCCCNc1cc(-c2ccnc(Nc3cccc(Cl)c3)n2)ccn1
- Potency [1]: 0.306 µM (active)
- Potency [2]: 0.193 µM (active)
- Potency [3]: 0.769 µM (active)
- Potency [4]: 0.968 µM (active)
- activity change, negative = inhibition [13]: -94.2%

Compound: CC(=O)[C@H]1CC[C@H]2[C@@H]3CCC4=CC(=O)CC[C@]4(C)[C@H]3CC[C@]12C
- Potency [14]: inactive
- outcome [11]: inactive
- outcome [12]: inactive
- Potency [5]: inactive
- outcome [6]: inactive
- Potency [15]: inactive
- Potency [1]: inactive
- Potency [2]: inactive
- Potency [3]: inactive
- Potency [4]: inactive
- outcome [7]: inactive
- outcome [9]: inactive
- Potency [16]: 24.1 µM (active)
- Potency [17]: 17.1 µM (active)

Compound: O=C1CCCC(=O)C1C(=O)c1ccc(C(F)(F)F)cc1[N+](=O)[O-]
- Potency [1]: inactive
- Potency [2]: inactive
- Potency [3]: inactive
- Potency [4]: inactive
- outcome [7]: inactive
- Potency [8]: inactive
- outcome [9]: inactive
- Potency [10]: inactive
- Potency [13]: inactive

Compound: Clc1ccc2c(c1)N=C(N1CCNCC1)c1ccccc1N2
- outcome [6]: inactive
- Potency [1]: inactive
- Potency [2]: inactive
- Potency [3]: inactive
- Potency [4]: inactive

Compound: C[C@H]1COc2c(N3CCN(C)CC3)c(F)cc3c(=O)c(C(=O)O)cn1c23
- Potency [1]: inactive
- Potency [2]: inactive
- Potency [3]: inactive
- Potency [4]: inactive
- outcome [7]: inactive
- Potency [8]: inactive
- outcome [9]: inactive
- Potency [10]: inactive
- activity change, negative = inhibition [13]: -10.7% and -28.1%

Compound: CCCCCCCCCCCCCCCC(=O)O[C@@H]1CC(C)=C(/C=C/C(C)=C/C=C/C(C)=C/C=C/C=C(C)/C=C/C=C(C)/C=C/C2=C(C)C[C@@H](OC(=O)CCCCCCCCCCCCCCC)CC2(C)C)C(C)(C)C1
- Potency [1]: inactive
- Potency [2]: inactive
- Potency [3]: inactive
- Potency [4]: inactive
- outcome [7]: inactive
- Potency [8]: inactive
- outcome [9]: inactive
- Potency [10]: inactive

Compound: CO[C@H]1[C@@H](O)[C@H](N)[C@@H](O[C@H]2O[C@H]([C@H](C)N)CC[C@H]2N)[C@H](O)[C@@H]1N(C)C(=O)CN
- Potency [1]: inactive
- Potency [2]: inactive
- Potency [3]: inactive
- Potency [4]: inactive
- outcome [7]: inactive
- Potency [8]: inactive
- outcome [9]: inactive
- Potency [10]: inactive
- activity change, negative = inhibition [13]: -5.5%

Compound: CO[C@@H]1[C@H](OC(=O)/C=C/C=C/C=C/C=C/C(=O)O)CC[C@]2(CO2)[C@H]1[C@@]1(C)O[C@@H]1CC=C(C)C
- Potency [1]: inactive
- Potency [2]: inactive
- Potency [3]: inactive
- Potency [4]: inactive
- outcome [7]: inactive
- Potency [8]: inactive
- outcome [9]: inactive
- Potency [10]: inactive

Compound: Cc1c(-c2ccc(O)cc2)n(Cc2ccc(OCCN3CCCCCC3)cc2)c2ccc(O)cc12
- Potency [1]: inactive
- Potency [2]: inactive
- Potency [3]: inactive
- Potency [4]: inactive
- Potency [8]: 10 µM (active)
- outcome [9]: inactive
- Potency [16]: 15.2 µM (active)
- Potency [10]: inactive
- Potency [17]: 27.1 µM (active)

Compound: OC[C@@H]1[C@@H](O)[C@H](O)[C@H]2[C@@H](O)CCN21
- Potency [1]: inactive
- Potency [2]: inactive
- Potency [3]: inactive
- Potency [4]: inactive
